# Screening results deposited in PubChem BioAssay by several laboratories.
# p97 ATPase inh = human p97 ATPase inhibition; recombinant p97 ATPase, Kinase-Glo ATP luminescence, 3 h; inhibition, % at 8 µM; 220,000 tested, 0.42% active; in the data active means inhibition above about 15%
# UBC9 SUMO inh = inhibitors of human SUMOylation (UBC9); AID 2006; 290,000 tested, 0.36% active; HTRF SUMOylation assay, SAE1/SAE2 + UBC9, in vitro; inhibition, % at 35 µM; in the data active means inhibition above about 50%, passing the limit was not always enough
# Target sequence (P63279 whole entry, looked up): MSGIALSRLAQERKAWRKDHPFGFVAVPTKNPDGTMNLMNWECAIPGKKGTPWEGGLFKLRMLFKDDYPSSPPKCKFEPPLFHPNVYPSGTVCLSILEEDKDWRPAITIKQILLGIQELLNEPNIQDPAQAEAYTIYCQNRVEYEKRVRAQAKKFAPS
# PERK inh = human PERK inhibition, primary cell-based screen; CHO PERK-DD fusion, SEAP luminescence translation reporter; 220,000 tested, 0.17% active; AID 1416; inhibition, % at 5.6 µM;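 active means inhibition above the mean inhibition of all tested compounds plus 3 SD, set separately per screening campaign, cut at about 2.9% in these data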;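 further: PERK kinase domain activated by AP20187 dimerizer at 100 nM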
# Redox H2O2 prof = compounds producing H2O2 with reducing agent – biochemical, NIH compound library profiling, artefact control for MLSCN library redox annotation, primary screen; activation, % at 10 µM; 200,000 tested, 0.03% active; DTT-dependent redox cycling H2O2, phenol red/HRP absorbance; 100% = 100 µM peroxide control, 0% = buffer; AID 878;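 active means activation of at least 50% relative to the plate's high and low controls in the primary single-dose screen; inactive means activation below 50%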;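 further: compound incubated with DTT at 0.8 mM final as the reducing agent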
# Numbers stand for hits; . = inactive; / = no result shown. In the library only some 0.69% were active in any assay of this set; here they are far more common.
SMILES,p97 ATPase inh,UBC9 SUMO inh,PERK inh,Redox H2O2 prof
CC(C)[C@@H](C(=O)N1CCCC1)N1C(=O)N2CCc3c([nH]c4ccccc34)[C@@]2(C)C1=O,/,.,/,/
Cc1cccc(C)c1OCc1cc(C(=O)NCc2cn(C)nc2C)no1,/,.,/,/
O=C(Nc1cccc2nsnc12)c1ccc(-c2ccc(Br)cc2)o1,.,73.0,.,.
O=S(=O)(c1ccc2ccccc2c1)N1CCOCC1,/,.,/,/
C[C@](N)(Cc1ccc(O)c(O)c1)C(=O)O,.,90,.,.
O=S(=O)(c1ccc2nc(-c3ccco3)c(-c3ccco3)nc2c1)N1CCOCC1,.,84.1,.,.
O=C(O)c1ccccc1SCc1cn2cc(Cl)ccc2n1,.,.,.,.
CCN(C(=O)C(=O)c1c[nH]c2ccccc12)c1ccccc1,/,.,/,/
Nc1ccc2nn(-c3ccccc3)nc2c1,.,66.1,.,.
Cc1ncc([N+](=O)[O-])n1Cc1ccc(Br)cc1,.,.,.,.
CCOc1ccc(S(=O)(=O)NCc2cccnc2)cc1C(C)C,/,.,/,/
CC1=CC(=O)c2c(O)ccc(O)c2C1=O,.,90.5,.,.
COn1c(C)c(C)c2c3nonc3ccc21,19,.,.,/
O=[N+]([O-])c1ccc(Nc2ccccc2)c2nonc12,/,.,/,/
Cc1ccc(N=Nc2c(O)c3ccccc3[nH]c2=O)c(S(=O)(=O)N(C)C)c1,.,.,3.3,/
COc1cc(C(=O)Oc2cccc(/C=N/NC(=O)c3cccnc3)c2)cc(OC)c1OC,/,.,/,/
CCOc1ccc(NC(=S)Nc2cccc3cnccc23)cc1,.,89.3,.,.
O=C(NN1C(=O)CSC1=S)C(=O)NN1C(=O)CSC1=S,.,95.5,.,.
Nc1ccc2nc3c(=O)n(C4CCCCC4)c(=O)[nH]c3nc2c1,.,61.4,.,/
COc1ccc(/C=C2\CCc3c2nc2ccccc2c3C(=O)O)cc1OC,.,.,.,/
COc1ccccc1-c1c(C#N)c(N)nc2c1CCc1ccccc1-2,.,98,.,.
Cc1ccccc1CC(=O)N1CC(C)OC(C)C1 (stereo not given),/,.,/,/
CCCCn1c(=O)[nH]c2nc3cc(N)ccc3nc2c1=O,.,97.9,.,.
COc1cc(OC)c(N(C)S(=O)(=O)c2cccc(C(=O)Nc3nnc(C4CC4)s3)c2)cc1Cl,.,.,.,/
COCCNC(=O)/C(C#N)=C\c1ccc(CNC(=O)C(=O)Nc2ccc(C)c(C)c2)o1,.,.,.,.
SMILES,p97 ATPase inh,UBC9 SUMO inh,PERK inh,Redox H2O2 prof
Cc1cc([N+](=O)[O-])ccc1NC(=O)CSc1nncn1-c1cccnc1,/,.,/,/
CC(C)Oc1ccc(CCC(=O)NNC(=O)c2ccccc2C(=O)O)cc1,/,.,/,/
Cc1ccc(NC(=O)Nc2nnc(-c3ccncc3)s2)cc1C,.,72.8,.,.
CCOC(=O)c1ccc(N=c2sc(C(=O)OC)cc(=O)n2Cc2ccc3c(c2)OCO3)cc1,.,.,.,.
O=C1/C(=C\c2ccco2)SC(=S)N1c1ccc(O)cc1,.,56.8,.,.
Cc1ccc(S(=O)(=O)NCCCN(C)C)cc1,.,.,3.2,.
O=C(O)Cn1nc(-c2ccccc2)oc1=O,.,.,3.0,.
O=C(CN1CC(=O)Oc2ccccc21)OCC(=O)c1ccccc1,.,.,2.9,.
Nc1ccc2nc3c(=O)n(CCc4ccccc4)c(=O)[nH]c3nc2c1,.,68.4,.,/
O=[N+]([O-])c1cc(CN2CCN(c3ccccc3)CC2)c(O)c2ncccc12,.,.,.,.
COc1ccc(S(=O)(=O)Nc2cc(Sc3ncn[nH]3)c(O)c3ccccc23)cc1,30.9,88.3,.,.
Oc1ccc(/C=N/Nc2cc(N3CCCC3)nc(N3CCCC3)n2)cc1,.,.,.,.
O=C1/C(=C/c2ccco2)CCc2ccccc21,.,.,.,.
CCc1nc2ccc(C(=O)N3CCN(c4ccccc4)CC3)cc2nc1CC,/,.,/,/
CC(C)(C)C(=O)NC(=S)Nc1ccccn1,.,.,.,.
COc1cc(C(C#N)N2CCOCC2)ccc1O (stereo not given),.,.,3.5,.
CCN(CC)S(=O)(=O)c1ccc(N2CCc3cc(OC)c(OC)cc3C2)nc1,/,.,/,/
O=C(NC1(O)C(=O)c2ccccc2C1=O)c1ccccc1,.,83.9,.,.
CCOC(=O)c1c(C)n(OCc2ccccc2)c2ccc3nonc3c12,.,.,.,.
Nc1ccc2c(c1)C/C(=C/c1ccco1)C2=O,15.3,85.0,.,.
Cn1c(=O)c2ncn(CC(=O)O)c2n(C)c1=O,.,.,.,/
COc1ccc(/C=C(\C#N)C(=O)OCC(=O)NCc2ccccc2Cl)cc1,.,55,.,.
O=C(NCC(=O)N1CCN(c2ccccc2O)CC1)c1ccccc1,/,.,/,/
Cc1cc(/C=C2\C(=O)NN(c3ccccc3)C2=O)c(C)n1-c1ccccc1O,.,60,.,/
CC(=O)Oc1ccc2cc(-c3nc4ccccc4n3C)c(=O)oc2c1,.,56,.,.
